Assay outcomes as filed in PubChem.
The list is not random: actives were taken first. Their share in the collection is about 0.88%.
Glioma ERSR ind: induces the endoplasmic reticulum stress response in human glioma cells | Potency, µM, inactives show top-dose activation, hits mostly activators | AID 602332 | U87-MG GRP78 promoter luciferase reporter, 16 h | 420,000 tested, 0.02% active; active means well fitted curve in the direction sought with a large enough effect; inconclusive means small, poorly fitted or top-dose-only effect, or another doubt; inactive means no such curve, though single readings can be large; an effect the other way counts as inactive or inconclusive; further: potency means the concentration at half of the fitted maximal effect; series mostly up to about 76 µM; % of control where 0% means no effect; nearly all actives have a fitted effect of over 35% in size
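ERSR induction read as luciferase luminescence (Bright-Glo, 10 min at room temperature) in stably transfected human U87-MG glioma cells exposed to compounds for 16 h, using GRP78 as sensor.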
RGS4 inhibitor: blocks human RGS4-accelerated GTP hydrolysis. P49798. AID 504845. 390,000 tested, 0.039% active. Potency, µM (highest dose often 114 µM), for inactives: top-dose activity change, negative = inhibition, most hits filed as inhibitors. Transcreener GDP fluorescence polarization, RGS4-accelerated GTP hydrolysis; active means well fitted curve in the direction sought with a large enough effect; inconclusive means small, poorly fitted or top-dose-only effect, or another doubt; inactive means no such curve, though single readings can be large; an effect the other way counts as inactive or inconclusive; further: potency means the concentration at half of the fitted maximal effect; on the % scale 0 is the no-effect control and ±100 the full control effect; nearly all actives have a fitted effect of over 75% in size
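MLSMR compounds (23 nl, pin-transferred) preincubated 10 min at room temperature with a 500nM (2x) first reagent, then RGS4 at 900nM (2x) plus Transcreener GDP mix added; fluorescence polarization (620/688 nm) read before and after 90 min at 30 °C.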
pAkt inh: inhibitors of Akt phosphorylation. Neuro2A IGF-stimulated pAkt S473 HTRF, 20 min; hits give low values. activity change, % for hits at 50 µM. 360,000 tested, 0.32% active; in the data active means activity change below about -80%; inconclusive means mostly about -51% to -80%; further: on the % scale 0 is the no-effect control and ±100 the full control effect
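Neuro2A cells in DMEM with 0.5% FBS, overnight at 37 deg C, given compound at single 50 µM final, then IGF (6 nM final) for 20 min at 37 deg C. Lysed; phospho-Akt Ser473 by HTRF after 24 h, 665/615 ratio.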
CtBP-E1A blk: inhibitors of CtBP/E1A interaction; AlphaScreen GST-E1A/His-CtBP binding, 1536-well; hits give low values; activity change, % (no concentration beside the values); 340,000 tested, 0.49% active; AID 651724; further: on the % scale 0 is the no-effect control and ±100 the full control effect
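GST-E1A and His-tagged CtBP (125 nM each as 5X stock) were preincubated with pin-transferred compound for 2 h at 37 °C in the dark, then glutathione donor and nickel acceptor beads were added for 1 h before AlphaScreen reading.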
Six1-Eya2 blk: Six1/Eya2 interaction inhibition; Q15475+O00167; AlphaScreen GST-Six1/His-Eya2 binding, biochemical; hits give low values; activity change, % (no concentration beside the values); 360,000 tested, 0.56% active; further: on the % scale 0 is the no-effect control and ±100 the full control effect
Target sequence (O00167 whole entry, looked up): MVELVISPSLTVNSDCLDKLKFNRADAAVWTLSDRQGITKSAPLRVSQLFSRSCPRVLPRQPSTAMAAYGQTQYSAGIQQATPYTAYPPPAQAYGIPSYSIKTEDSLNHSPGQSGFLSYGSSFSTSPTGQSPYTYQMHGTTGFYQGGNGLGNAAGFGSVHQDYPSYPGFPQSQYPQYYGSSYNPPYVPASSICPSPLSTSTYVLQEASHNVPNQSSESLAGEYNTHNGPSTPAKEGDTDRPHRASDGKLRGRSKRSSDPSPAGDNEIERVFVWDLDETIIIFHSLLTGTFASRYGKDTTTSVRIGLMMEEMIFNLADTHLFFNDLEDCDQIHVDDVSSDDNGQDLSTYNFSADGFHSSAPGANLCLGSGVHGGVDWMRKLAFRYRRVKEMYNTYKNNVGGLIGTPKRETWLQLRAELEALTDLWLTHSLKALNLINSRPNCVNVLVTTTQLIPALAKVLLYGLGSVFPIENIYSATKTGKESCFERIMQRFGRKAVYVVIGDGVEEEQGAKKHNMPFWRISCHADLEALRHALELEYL
Target sequence (Q15475 whole entry, looked up): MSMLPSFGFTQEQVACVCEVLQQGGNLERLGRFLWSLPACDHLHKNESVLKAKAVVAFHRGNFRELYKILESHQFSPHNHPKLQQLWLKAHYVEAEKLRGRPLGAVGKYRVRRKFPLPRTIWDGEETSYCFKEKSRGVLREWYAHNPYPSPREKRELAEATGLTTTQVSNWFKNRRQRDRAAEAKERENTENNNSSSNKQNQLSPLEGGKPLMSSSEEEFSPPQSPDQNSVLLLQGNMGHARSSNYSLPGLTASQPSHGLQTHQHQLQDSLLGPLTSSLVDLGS
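Homogeneous AlphaScreen proximity assay pairing GST-Six1 with His-tagged Eya2 (added as 5X mix: 250 nM and 500 nM) in 50 mM Tris pH 8.0, 300 mM NaCl, 1 mM TCEP. Glutathione donor and nickel acceptor beads; 1 h, 37 °C, dark.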
Numbers without * were called inactive; ! = not active in a repeat; [ ] = remark or other dose. Unless noted, no stated cut-off is given here; in the data, active means activity change below about -65%; inconclusive means mostly about -30% to -63%; inactive means weaker than that.

What do the screens show for `CC(=O)NC(c1ccc(N(C)C)cc1)c1cc(Cl)c2cccnc2c1O` (stereo not given)?
Glioma ERSR ind: -5%; pAkt inh: inactive; CtBP-E1A blk: inconclusive; Six1-Eya2 blk: -81*

How did CCC1CN(Cc2cn[nH]c2-c2ccc(F)cc2)Cc2cc(OC)ccc2O1 (stereo not given) do in these assays?
Glioma ERSR ind: -2%

What do the screens show for `COc1ccc(C(=O)N(CN2CCCC2=O)c2ccccc2OC)cc1OC`?
Glioma ERSR ind: -2%; RGS4 inhibitor: -7%; pAkt inh: -111%*; CtBP-E1A blk: 2; Six1-Eya2 blk: 3

Results for Cc1cc(NC(=O)CSc2nnc(CNC(=O)c3cccc(C(F)(F)F)c3)o2)no1 ?
Glioma ERSR ind: -6%; RGS4 inhibitor: 0%; pAkt inh: inactive; CtBP-E1A blk: -78*; Six1-Eya2 blk: -72*

Results for CC1(C)CCC2=C(O1)c1ccccc1C(=O)C2=O ?
Glioma ERSR ind: -13%; RGS4 inhibitor: 15µM*

How did CCC1CN(CCNC(=O)c2cccc(C(=O)OC)c2)Cc2cc(OC)ccc2O1 (stereo not given) do in these assays?
Glioma ERSR ind: -2%

What do the screens show for `COc1cc(OC)c(/C=C/c2ccc3ccccc3[n+]2[O-])c(OC)c1`?
Glioma ERSR ind: -2%

Results for CC(C)NC(=S)N=Nc1c(O)[nH]c2ccc([N+](=O)[O-])cc12 ?
Glioma ERSR ind: inconclusive; RGS4 inhibitor: -27%; pAkt inh: inactive; CtBP-E1A blk: 22; Six1-Eya2 blk: -68*

Results for N=c1c[n+](N2CCOCC2)[n-]o1 ?
Glioma ERSR ind: 0%; RGS4 inhibitor: 19µM*!; CtBP-E1A blk: -5; Six1-Eya2 blk: 6

How did OC1(c2cccnc2)CCN(Cc2ccc3c(c2)CN(Cc2cccc(C(F)(F)F)c2)CCO3)CC1 do in these assays?
Glioma ERSR ind: -3%

How did O=C(O)c1cccc(S(=O)(=O)Nc2ccc(-c3ccccc3)cc2)c1 do in these assays?
Glioma ERSR ind: -2%; RGS4 inhibitor: -2%; pAkt inh: inactive; CtBP-E1A blk: 0; Six1-Eya2 blk: -1

Results for Cc1cc(NC(=O)CSc2ncn(-c3ccccc3)n2)no1 ?
Glioma ERSR ind: -4%; RGS4 inhibitor: -1%; pAkt inh: -112%*; CtBP-E1A blk: 5; Six1-Eya2 blk: 2

How did Cc1cc(Nc2ccccc2C(=O)O)ccc1Cl do in these assays?
Glioma ERSR ind: 1%

How did O=C(N/N=C/c1ccc(O)cc1)c1cc(-c2ccccc2)nc2ccccc12 do in these assays?
Glioma ERSR ind: 5%; RGS4 inhibitor: 29%; pAkt inh: inactive; CtBP-E1A blk: -1; Six1-Eya2 blk: -7

How did CN1[C@@H]2CCC[C@@H]1CC(NC(=O)c1nn(C)c3ccccc13)C2 (stereo not given in full) do in these assays?
Glioma ERSR ind: -1%

What do the screens show for `COc1ccc2nc(NN=C(C)c3ccccn3)cc(C)c2c1`?
Glioma ERSR ind: -8%; RGS4 inhibitor: -23%; pAkt inh: inactive; CtBP-E1A blk: inconclusive; Six1-Eya2 blk: -89*

What do the screens show for `Cn1nc(C(=O)Nc2nc(-c3ccccn3)cs2)c2ccccc2c1=O`?
Glioma ERSR ind: -3%; RGS4 inhibitor: inconclusive; pAkt inh: inactive; CtBP-E1A blk: -91*; Six1-Eya2 blk: -91*

How did CCCCCCC/C=C\CCCCCCCCC(=O)O do in these assays?
Glioma ERSR ind: -3%; RGS4 inhibitor: 24µM*

Results for CCc1cc(=O)[nH]c(-n2[nH]c(-c3ccccc3)cc2=O)n1 ?
Glioma ERSR ind: 2%; RGS4 inhibitor: inconclusive; pAkt inh: inactive; CtBP-E1A blk: -10; Six1-Eya2 blk: -7

Results for CS(=O)(=O)Nc1ccc([N+](=O)[O-])cc1OC1CCCCC1 ?
Glioma ERSR ind: -1%; RGS4 inhibitor: 8.4µM*!

What do the screens show for `COc1cc(/C=N/NC(=O)CNC(=O)c2ccncc2)ccc1O`?
Glioma ERSR ind: -6%; RGS4 inhibitor: -12%; pAkt inh: inactive; CtBP-E1A blk: -1; Six1-Eya2 blk: 0

Results for O=C(Cn1c(=O)c2sccc2n(Cc2ccc([N+](=O)[O-])cc2)c1=O)NCCc1ccccc1 ?
Glioma ERSR ind: 0%; RGS4 inhibitor: inconclusive; pAkt inh: inactive; CtBP-E1A blk: -89*; Six1-Eya2 blk: inconclusive

How did CC/C=C(\C(=O)N[C@H]1C(=O)N2C(C(=O)OCOC(=O)C(C)(C)C)=C(COC(N)=O)CS[C@H]12)c1csc(N)n1 do in these assays?
Glioma ERSR ind: -1%

What do the screens show for `O=C(Nc1nc(-c2ccccn2)cs1)C1COc2ccccc2O1` (stereo not given)?
Glioma ERSR ind: 1%; RGS4 inhibitor: 21%; pAkt inh: inactive; CtBP-E1A blk: inconclusive; Six1-Eya2 blk: -91*

What do the screens show for `COc1ccc(NC(=O)c2cc(-c3ccc(OC)c(OC)c3)on2)cc1OC`?
Glioma ERSR ind: 0%; RGS4 inhibitor: 17%; pAkt inh: -88%*; CtBP-E1A blk: -11; Six1-Eya2 blk: -3

Results for OC1(c2cccnc2)CCN(Cc2ccc3c(c2)CN(Cc2ccsc2)CCO3)CC1 ?
Glioma ERSR ind: -3%

Results for CC1CC1C(=O)Nc1nc(-c2ccccn2)cs1 (stereo not given) ?
Glioma ERSR ind: 6%; RGS4 inhibitor: inconclusive; pAkt inh: inactive; CtBP-E1A blk: -70*; Six1-Eya2 blk: -82*

How did COc1cc(C(=O)Nc2sc(C(=O)N3CCOCC3)c(C)c2C#N)cc(OC)c1OC do in these assays?
Glioma ERSR ind: -1%; RGS4 inhibitor: 26%; pAkt inh: -107%*; CtBP-E1A blk: 0; Six1-Eya2 blk: 7

What do the screens show for `Cc1cc(=O)[nH]c(N/N=C/c2ccc(Br)s2)n1`?
Glioma ERSR ind: 4%; RGS4 inhibitor: -31%; pAkt inh: inactive; CtBP-E1A blk: inconclusive; Six1-Eya2 blk: -73*

Results for Oc1ccccc1-c1nc(N2CCCC2)c2ccccc2n1 ?
Glioma ERSR ind: 0%; RGS4 inhibitor: 21%; pAkt inh: -145%*; CtBP-E1A blk: 4; Six1-Eya2 blk: 0

How did O=C(CSc1nnc(CNC(=O)c2cccc(C(F)(F)F)c2)o1)NCC1CCCO1 (stereo not given) do in these assays?
Glioma ERSR ind: -4%; RGS4 inhibitor: -7%; pAkt inh: inactive; CtBP-E1A blk: 9; Six1-Eya2 blk: -1

What do the screens show for `Cc1ccc(/C=N/Nc2ccc3ccccc3n2)o1`?
Glioma ERSR ind: -15%; RGS4 inhibitor: -2%; pAkt inh: inactive; CtBP-E1A blk: -2; Six1-Eya2 blk: -12
